Parameters in all cases: scale not given: direction of the effect not stated beside the values
Assay [1] concerns the target Protein translocase subunit SecA (Escherichia coli (strain K12)) (UniProt P10408). As to the kind of experiment: Assay to Identify E. coli SecA ATPase Inhibitors. In kind it is functional. The note with it: 30 µM.
Assay [2] deals with T1, Ubiquitin-activating enzyme e1, putative (Leishmania donovani (strain BPK282A1)) (UniProt E9BSI1).
T1 sequence (whole entry): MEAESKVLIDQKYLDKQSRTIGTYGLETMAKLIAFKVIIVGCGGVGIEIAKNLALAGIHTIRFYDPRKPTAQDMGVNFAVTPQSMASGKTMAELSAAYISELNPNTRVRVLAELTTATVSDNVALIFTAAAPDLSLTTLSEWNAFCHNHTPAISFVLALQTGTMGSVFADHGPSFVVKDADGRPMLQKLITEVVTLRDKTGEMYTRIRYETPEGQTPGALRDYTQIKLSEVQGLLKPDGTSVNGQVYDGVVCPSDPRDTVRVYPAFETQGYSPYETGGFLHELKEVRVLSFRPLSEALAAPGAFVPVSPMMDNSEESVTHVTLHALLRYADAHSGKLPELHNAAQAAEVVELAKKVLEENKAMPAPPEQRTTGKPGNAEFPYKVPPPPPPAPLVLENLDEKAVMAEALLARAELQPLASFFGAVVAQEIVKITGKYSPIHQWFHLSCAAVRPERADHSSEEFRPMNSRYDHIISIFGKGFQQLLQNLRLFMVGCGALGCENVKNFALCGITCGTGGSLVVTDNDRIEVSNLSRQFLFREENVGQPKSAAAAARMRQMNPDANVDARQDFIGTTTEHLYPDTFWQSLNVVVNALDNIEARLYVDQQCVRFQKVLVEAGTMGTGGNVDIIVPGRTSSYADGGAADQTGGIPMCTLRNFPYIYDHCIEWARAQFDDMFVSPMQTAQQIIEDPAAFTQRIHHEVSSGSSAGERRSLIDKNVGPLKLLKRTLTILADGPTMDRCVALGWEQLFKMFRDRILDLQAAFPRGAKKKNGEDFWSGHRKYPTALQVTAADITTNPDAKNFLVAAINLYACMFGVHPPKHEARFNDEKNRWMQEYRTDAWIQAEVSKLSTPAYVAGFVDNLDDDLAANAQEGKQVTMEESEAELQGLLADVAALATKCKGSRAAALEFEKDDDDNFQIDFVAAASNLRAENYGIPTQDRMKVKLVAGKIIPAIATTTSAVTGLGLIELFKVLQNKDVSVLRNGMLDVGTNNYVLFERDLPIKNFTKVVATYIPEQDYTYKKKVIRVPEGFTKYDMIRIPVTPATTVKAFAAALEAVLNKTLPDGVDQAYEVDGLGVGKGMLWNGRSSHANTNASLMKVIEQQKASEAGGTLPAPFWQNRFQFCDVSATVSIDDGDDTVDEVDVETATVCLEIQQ
Description: Leishmania donovani Ubiquitin Activating Enzyme (LdE1). In kind it is functional. The note with it: 30 µM.

Assay [3] deals with AMP-activated protein kinase, AMPK (Homo sapiens) (UniProt P54646+O43741+P54619+Q9UGJ0+Q9Y478+Q13131+Q9UGI9). Description: AMP-dependent Kinase enzyme assay. An in vitro enzyme assay that detects ADP turnover that is directly proportional to AMPK activity. This uses naive AMPK that is activated during the assay with MK-8722. To be noted: 30 µM. The format is functional.
The target in assay [4] is Sialic acid-binding Ig-like lectin 9 (Homo sapiens) (UniProt Q9Y336). As to the kind of experiment: Hs-Siglec9 ALPHAscreen SOP 20170721. To be noted: 10 µM. On the technique in general: Alpha assays give light when donor and acceptor beads are brought close together.
Sialic acid-binding Ig-like lectin 9 (Homo sapiens), sequence (Q9Y336 whole entry): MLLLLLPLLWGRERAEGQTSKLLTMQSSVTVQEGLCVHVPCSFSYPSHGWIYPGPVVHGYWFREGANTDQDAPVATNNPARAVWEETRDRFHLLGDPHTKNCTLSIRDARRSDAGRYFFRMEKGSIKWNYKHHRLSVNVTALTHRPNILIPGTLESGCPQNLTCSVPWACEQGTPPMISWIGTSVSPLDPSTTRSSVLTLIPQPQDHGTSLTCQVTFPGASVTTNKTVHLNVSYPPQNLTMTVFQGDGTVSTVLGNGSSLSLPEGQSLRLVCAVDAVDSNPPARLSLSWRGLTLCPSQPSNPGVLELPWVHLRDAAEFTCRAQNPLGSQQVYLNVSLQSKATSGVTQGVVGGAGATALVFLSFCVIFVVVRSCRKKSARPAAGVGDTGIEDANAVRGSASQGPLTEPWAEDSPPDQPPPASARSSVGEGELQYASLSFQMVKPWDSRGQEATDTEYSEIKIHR
For assay [5], the system named is Trypanosoma cruzi. Description: Trypanosoma cruzi phosphomannomutase and mannose-1-phosphate guanylyltransferase assay. The format is functional. To be noted: 10 µM.
Assay [6] has as its target T2, Arginase-2, mitochondrial (Homo sapiens) (UniProt P78540).
T2 sequence (whole entry): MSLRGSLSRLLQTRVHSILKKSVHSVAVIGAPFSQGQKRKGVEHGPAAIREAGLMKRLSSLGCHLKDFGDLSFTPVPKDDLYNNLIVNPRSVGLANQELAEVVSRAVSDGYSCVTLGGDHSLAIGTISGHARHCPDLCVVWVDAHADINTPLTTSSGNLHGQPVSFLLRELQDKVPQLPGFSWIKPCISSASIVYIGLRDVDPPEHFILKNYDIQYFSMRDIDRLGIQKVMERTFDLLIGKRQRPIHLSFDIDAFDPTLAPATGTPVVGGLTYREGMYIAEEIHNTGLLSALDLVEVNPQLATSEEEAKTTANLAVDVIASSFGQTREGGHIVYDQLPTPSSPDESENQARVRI
As to the kind of experiment: in vitro enzyme assay to detect the production of urea directly proportional to the activity of Arginase II. Further: in the data most compounds retested in dose-response had high values. In kind it is functional. To be noted: 33.3 µM.

Assay [7] addresses T3, Proteasome subunit beta (Trypanosoma cruzi) (UniProt O96673).
T3 sequence (whole entry): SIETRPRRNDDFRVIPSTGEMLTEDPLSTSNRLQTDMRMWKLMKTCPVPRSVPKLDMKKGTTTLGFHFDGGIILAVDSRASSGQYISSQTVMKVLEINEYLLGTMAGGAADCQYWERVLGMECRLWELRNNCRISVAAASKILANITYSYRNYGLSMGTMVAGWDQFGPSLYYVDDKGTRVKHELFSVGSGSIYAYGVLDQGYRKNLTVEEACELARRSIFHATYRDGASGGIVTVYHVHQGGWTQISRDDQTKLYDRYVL
As to the kind of experiment: Trypanosoma cruzi proteasome chymotrypsin-like activity (TcProtChymo) assay. Further: in the data most compounds retested in dose-response had high values. The format is functional. To be noted: 9.37 µM.

The species named for assay [8] is Homo sapiens. Description: To identify inhibition of the IFN signalling (Jak-Stat) pathway via expression of an eGFP reporter gene under the control of an IFN-stimulated response element (ISRE) containing MxA promoter. In kind it is functional. The note with it: 30 µM. A general note: In a reporter assay the amount or activity of a reporter protein is the signal.

Assay [9] has as its target T4, Tyrosyl-tRNA synthetase, putative (Trypanosoma cruzi (strain CL Brener)) (UniProt Q4DSP6).
T4 sequence (whole entry): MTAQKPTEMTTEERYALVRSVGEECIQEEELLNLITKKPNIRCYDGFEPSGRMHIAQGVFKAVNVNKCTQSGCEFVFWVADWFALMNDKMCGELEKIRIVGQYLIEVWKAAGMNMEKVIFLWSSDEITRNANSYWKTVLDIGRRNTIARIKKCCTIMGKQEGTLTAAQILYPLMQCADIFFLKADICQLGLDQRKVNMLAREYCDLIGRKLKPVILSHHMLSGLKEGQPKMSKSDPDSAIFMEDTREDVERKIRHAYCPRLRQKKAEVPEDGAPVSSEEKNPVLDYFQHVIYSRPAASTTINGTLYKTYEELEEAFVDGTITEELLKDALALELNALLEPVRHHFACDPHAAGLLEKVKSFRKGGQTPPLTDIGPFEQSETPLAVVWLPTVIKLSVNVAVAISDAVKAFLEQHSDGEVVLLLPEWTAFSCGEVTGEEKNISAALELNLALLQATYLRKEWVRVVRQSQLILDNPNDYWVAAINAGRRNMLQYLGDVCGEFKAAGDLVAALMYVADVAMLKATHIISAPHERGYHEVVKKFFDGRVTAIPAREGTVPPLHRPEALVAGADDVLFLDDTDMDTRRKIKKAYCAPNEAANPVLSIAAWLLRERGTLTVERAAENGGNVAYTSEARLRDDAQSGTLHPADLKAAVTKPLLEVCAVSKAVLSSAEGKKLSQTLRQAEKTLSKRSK
Description: Trypanosoma cruzi tyrosyl tRNA synthetase (TcYRS) _High Tyrosine SOP. Further: in the data most compounds retested in dose-response had high values. The format is functional. The note with it: 30 µM.

Assay [10] addresses T4, Tyrosyl-tRNA synthetase, putative (Trypanosoma cruzi (strain CL Brener)). Description: Trypanosoma cruzi tyrosyl tRNA synthetase (TcYRS) SOP. In kind it is functional. The note with it: 30 µM.
Assay [11] concerns the target Chromo domain-containing protein 1 (Saccharomyces cerevisiae (strain ATCC 204508 / S288c) (Baker's yeast)) (UniProt P32657). Description: ScCHD-1 Enzyme Inhibition Assay. Further: in the data most compounds retested in dose-response had high values. The format is functional. To be noted: 30 µM.
Assay [12] concerns N/A. As to the kind of experiment: Trypanosoma cruzi proteasome luciferase counter-screen. In kind it is functional. The note with it: 9.37 µM. In general terms: A counterscreen serves to expose hits that act by an unwanted route or on another target.

Where “and” joins values, the source holds several entries; their conditions need not be identical. Identical values can stand only once. For some of these results: Results with a measured potency or affinity are listed apart.

The values that follow come from ChEMBL document CHEMBL3988442, “University of Dundee, Small-Polar-MMV Screening Library” (2021).

Protein translocase subunit SecA (Escherichia coli (strain K12)), sequence (P10408 whole entry): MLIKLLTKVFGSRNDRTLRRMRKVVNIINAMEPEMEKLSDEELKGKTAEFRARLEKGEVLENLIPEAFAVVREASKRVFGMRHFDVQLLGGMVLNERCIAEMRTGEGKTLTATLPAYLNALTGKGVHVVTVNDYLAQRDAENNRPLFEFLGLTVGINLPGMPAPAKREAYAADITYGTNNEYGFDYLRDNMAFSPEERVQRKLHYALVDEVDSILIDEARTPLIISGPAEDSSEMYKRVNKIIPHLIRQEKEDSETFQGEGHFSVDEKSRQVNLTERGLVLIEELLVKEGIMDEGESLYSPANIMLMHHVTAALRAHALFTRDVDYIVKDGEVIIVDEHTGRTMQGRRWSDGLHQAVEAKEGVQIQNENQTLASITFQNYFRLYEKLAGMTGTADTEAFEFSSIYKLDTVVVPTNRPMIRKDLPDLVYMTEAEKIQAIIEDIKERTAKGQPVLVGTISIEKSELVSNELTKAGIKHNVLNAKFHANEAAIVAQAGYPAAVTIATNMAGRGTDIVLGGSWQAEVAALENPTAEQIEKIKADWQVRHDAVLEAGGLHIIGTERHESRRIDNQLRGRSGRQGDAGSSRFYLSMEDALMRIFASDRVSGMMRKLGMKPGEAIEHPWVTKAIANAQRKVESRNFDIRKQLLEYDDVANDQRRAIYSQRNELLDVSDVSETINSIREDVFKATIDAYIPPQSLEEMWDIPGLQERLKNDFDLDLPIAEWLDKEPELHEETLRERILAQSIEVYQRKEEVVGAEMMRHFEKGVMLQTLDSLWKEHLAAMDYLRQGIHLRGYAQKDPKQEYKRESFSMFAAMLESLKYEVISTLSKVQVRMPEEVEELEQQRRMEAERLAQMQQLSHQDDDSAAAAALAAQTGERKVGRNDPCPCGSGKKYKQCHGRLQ
Chromo domain-containing protein 1 (Saccharomyces cerevisiae (strain ATCC 204508 / S288c) (Baker's yeast)), sequence (P32657 whole entry, the tested form may be a part): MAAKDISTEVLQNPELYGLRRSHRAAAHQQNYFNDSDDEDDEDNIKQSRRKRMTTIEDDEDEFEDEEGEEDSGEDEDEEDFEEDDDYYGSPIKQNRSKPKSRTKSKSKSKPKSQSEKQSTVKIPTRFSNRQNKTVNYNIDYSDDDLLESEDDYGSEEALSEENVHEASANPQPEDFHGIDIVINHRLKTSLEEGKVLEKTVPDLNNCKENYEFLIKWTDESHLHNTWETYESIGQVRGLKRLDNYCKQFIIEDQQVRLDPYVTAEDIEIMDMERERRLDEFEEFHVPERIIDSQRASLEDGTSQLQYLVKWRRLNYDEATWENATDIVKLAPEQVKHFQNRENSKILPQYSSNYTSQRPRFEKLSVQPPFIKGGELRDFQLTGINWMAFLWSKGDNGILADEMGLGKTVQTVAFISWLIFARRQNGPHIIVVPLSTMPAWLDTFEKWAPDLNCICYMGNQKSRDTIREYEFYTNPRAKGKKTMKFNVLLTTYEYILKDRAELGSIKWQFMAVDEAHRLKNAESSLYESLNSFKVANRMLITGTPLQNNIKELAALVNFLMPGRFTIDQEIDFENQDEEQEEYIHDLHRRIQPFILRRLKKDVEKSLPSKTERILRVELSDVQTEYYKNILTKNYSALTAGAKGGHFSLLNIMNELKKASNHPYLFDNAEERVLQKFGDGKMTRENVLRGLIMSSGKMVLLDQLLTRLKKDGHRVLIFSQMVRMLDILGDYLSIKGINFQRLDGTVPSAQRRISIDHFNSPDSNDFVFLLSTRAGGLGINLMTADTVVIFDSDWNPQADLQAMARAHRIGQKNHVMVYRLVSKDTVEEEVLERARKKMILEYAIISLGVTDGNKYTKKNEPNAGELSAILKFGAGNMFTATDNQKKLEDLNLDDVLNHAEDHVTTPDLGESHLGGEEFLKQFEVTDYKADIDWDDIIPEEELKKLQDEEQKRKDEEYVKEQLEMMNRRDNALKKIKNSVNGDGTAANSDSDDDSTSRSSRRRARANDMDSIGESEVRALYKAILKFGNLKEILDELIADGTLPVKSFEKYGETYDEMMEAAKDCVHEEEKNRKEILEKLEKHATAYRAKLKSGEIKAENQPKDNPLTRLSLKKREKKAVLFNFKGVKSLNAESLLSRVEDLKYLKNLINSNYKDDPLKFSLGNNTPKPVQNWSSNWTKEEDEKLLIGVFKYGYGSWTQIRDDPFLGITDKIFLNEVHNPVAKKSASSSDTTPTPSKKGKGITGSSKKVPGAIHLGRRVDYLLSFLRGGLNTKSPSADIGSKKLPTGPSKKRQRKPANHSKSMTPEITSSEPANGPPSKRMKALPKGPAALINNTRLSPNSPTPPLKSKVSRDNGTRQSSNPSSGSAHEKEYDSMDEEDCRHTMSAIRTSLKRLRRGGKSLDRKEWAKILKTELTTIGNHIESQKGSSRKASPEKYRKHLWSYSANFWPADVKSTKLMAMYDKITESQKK

`Cc1ccc2nc(C3CCN(CCO)CC3)nn2c1`: the Percent Effect is 1.65% in [1]; 10.7% in [2]; 6.44% in [3]; 9.27% in [4]; -2.51% in assay [5]; -59.7% in [6]. Moreover, the Percent Effect in assay [7] is 4.79%; in assay [8] it was 23.1%; in assay [9], 2.08%; in assay [10], 10%; in assay [11], -0.68%.
Turning to `CCc1nnc2n1CCN(C(=O)c1csc(-c3cnn(C)c3)n1)C2`, the Percent Effect in assay [1] was -4.14%; in assay [2] it was 12.5%; in assay [3], -3.73%; in assay [4], 15.8%; in [5] it was 4.96%; in assay [6], 8.39%. Further, the Percent Effect in assay [7] is 15.1%; in assay [8] it was 0.753%; in assay [9], 3.16%; in [10], 7.69%; in assay [11] it was -5.68%.
Turning to `CCn1cc(NC(=O)C2CCN(Cc3ccccc3C#N)CC2)cn1`, the Percent Effect in assay [1] was -3.86%; in [2], 8.86%; in assay [3], 6.54%; in [4] it was 0.163%; in assay [5], -3.79%; in assay [6], 1.5%. Besides, the Percent Effect in assay [7] was 7.03%; in assay [8], 11.2%; in assay [9], 9.38%; in [10], 20.2%; in assay [11], -6.33%.
For `Cn1ncc2c1C(COCC1CC1)CN(Cc1ccoc1)C2` (stereo unspecified), the Percent Effect in [1] is -1.65%; in assay [2] it was 18.9%; in [3], 1.61%; in assay [4], -6.93%; in assay [5] it was 2.83%; in assay [6] it was 9.87%. Moreover, the Percent Effect in assay [7] turned out to be 23.8%; in [8] it was 27.7%; in assay [9], 5.41%; in assay [10] it was 20.5%; in assay [11], 2.77%.
Take `O=C(c1nc(-c2ccc3cc[nH]c3c2)no1)N1CCCC1`: the Percent Effect in assay [1] is -4.98%; in assay [2] it was -12%; in assay [3], 2.17%; in [4] it was 2.62%; in assay [5] it was 5.11%; in [6] it was -3.7%. The Percent Effect is 11.7% in assay [7]; -6.53% in assay [8]; 0% in [9]; -2.56% in assay [10]; -3.18% in assay [11].
Regarding `Cc1ccc(N2CCCN(C(=O)CC3CCCO3)CC2)nn1` (stereo unspecified), the Percent Effect in assay [1] is -2.51%; in [2], 21.6%; in assay [3] it was -11.8%; in assay [4] it was 5.27%; in [5] it was 3.87%; in assay [6], -8.82%. Besides, the Percent Effect is 14.8% in [7]; 7.13% in assay [8]; -1.48% in [9]; 18.5% in assay [10]; -9.23% in [11].
As to `O=C(c1ccncc1)N1CCC(c2nc(O)cc(-c3ccncc3)n2)C1` (stereo unspecified), the Percent Effect in [1] was -4.75%; in [2] it was 21.3%; in [3], 0.106%; in [4], -1.99%; in assay [5] it was 0.984%; in [6], -2.1%. Also, the Percent Effect in assay [12] is 6.33% and 4.26%; in assay [8] it was 4.05%; in assay [9], 6.38%; in assay [10], 14.1%; in assay [11] it was -6.07%.
`CC(=O)Nc1nc(CN2CCOC(Cn3cc(C)cn3)C2)cs1` (stereo unspecified): the Percent Effect in assay [1] is -2.79%; in [2] it was 15.6%; in assay [3], 9.13%; in assay [4] it was -6.5%; in [5], 0.0979%; in [6], 0.21%. Also, the Percent Effect was 19.5% in assay [7]; 2.79% in assay [8]; 3.81% in assay [9]; 21.2% in assay [10]; -20.4% in [11].
For the compound `Cc1noc(C)c1CN1C(=O)[C@H]2CC[C@@H]1CN(Cc1cccnc1N)C2`, the Percent Effect is 0.397% in assay [1]; 1.39% in assay [2]; 15.3% in assay [3]; -8.6% in [4]; -8.46% in [5]; 3.53% in assay [6]. Moreover, the Percent Effect is 23% in [7]; 31.8% in [8]; 0% in assay [9]; -5.13% in assay [10]; 3.37% in assay [11].
`Cc1ccc(CC(=O)N2CCOC(c3nc(C)n[nH]3)C2)cn1` (stereo unspecified): the Percent Effect in assay [1] was -3.84%; in assay [2], 20.8%; in assay [3], -6.18%; in [4], 28.2%; in assay [5], 3.79%; in assay [6], 5.74%. The Percent Effect in [7] was 5.96%; in assay [8], -6.79%; in assay [9], 6.32%; in [10] it was 12.8%; in [11] it was -3.82%.
Consider `CC(C)c1nc(C2CCCN2C(=O)c2ccc(N(C)C)nn2)no1` (stereo unspecified), for which the Percent Effect was -0.476% in [1]; 16.2% in [2]; -4.5% in [3]; -2.95% in assay [4]; 0.0929% in [5]; -4.25% in [6]. For the same compound, the Percent Effect in [7] was 6.1%; in assay [8], 24.1%; in assay [9], 3.96%; in assay [10], 15.8%; in assay [11], -5.4%.
